# In the library only some 21% were active in any assay of this set; here they are far more common.
# Pf growth 48h: inhibits P. falciparum growth in the first generation, 48 h | P. falciparum luciferase growth in erythrocytes, 48 h | Potency, µM (doses to about 28.7 µM), inactives show at the top dose activity change, negative = inhibition, actives largely listed as inhibitors | actives 5.9% (n = 310,000) | AID 504832; note: potency is the fitted concentration of half-maximal effect; % is set by controls: 0 for no effect and ±100 for the full control effect
#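 Firefly luciferase activity from engineered P. falciparum reports growth; inhibitors lower the luminescent signal. Cultures contained 2% hematocrit erythrocytes at 0.1% final parasitemia.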
# Pf growth 96h: P. falciparum growth inhibition at 96 hour, primary screen for plastid delayed-death inhibitors; AID 504834; Potency, µM (highest dose often 28.7 µM), for inactives: at the highest dose activity change, negative = inhibition, most hits filed as inhibitors; P. falciparum luciferase reporter growth, 96 h; actives 6.9% (n = 320,000); note: potency is the fitted concentration of half-maximal effect; % is set by controls: 0 for no effect and ±100 for the full control effect
#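 Infected RBCs, 2% Hct / 0.05% parasitemia final; luciferase-reporter P. falciparum; cpd 96 h, 37 C, 5% CO2; luciferase detection reagent; luminescence.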
# HCV inh: HCV inhibition. Huh7.5.1 HCVcc-Cre infection, luciferase reporter, 44 h. Potency, µM (series often up to 41.8 µM), for the others: at the highest dose activity change, negative = inhibition, most hits filed as inhibitors. actives 3.4% (n = 340,000). AID 651820; note: potency is the fitted concentration of half-maximal effect; % is set by controls: 0 for no effect and ±100 for the full control effect
#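 A cell-based infection assay in which seeded cells (1,000 per well) receive test compound after 4 h, are inoculated with HCVcc-Cre at approximately 0.5 moi, and are incubated 44 h before luminescence detection.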
# AMA1-RON2 inh: AMA1-RON2 (P. falciparum) interaction inhibition; actives 0.2% (n = 360,000); AID 720542; Potency, µM (highest dose often 58.2 µM), inactives show top-dose activity change, negative = inhibition, hits mostly inhibitors; AlphaScreen AMA1-biotinylated RON2 peptide binding;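 note: potency is the fitted concentration of half-maximal effect; 0% = vehicle wells and -100% = peptide control; nearly all actives have a fitted effect of over 45% in size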
#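 AMA1 (3D7) with his tag at 25 nM final met compounds first, then biotinylated RON2 peptide at 25 nM; detection used donor plus acceptor beads, 10 µg/mL apiece, read by AlphaScreen after 30 min at room temperature.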
# Shiga toxin inh: inhibitors of Shiga toxin in Vero cells; Vero cells, Shiga toxin protein synthesis inhibition reporter; inhibition, % at 38.7 µM; actives 9.2% (n = 290,000); in the data active = inhibition mostly above about 28%, no sharp cut-off; inactive = mostly below about 43%; note: 0% is about no effect
# Cycloheximide cs: counter-screen hit for Shiga toxin inhibitors, cycloheximide. cell reporter, cycloheximide protein synthesis inhibition counterscreen. max response, %. actives 12% (n = 300,000). AID 2314; in the data active = max response mostly above about 13%, no sharp cut-off; inactive = mostly below about 14%; note: read at 38.3 µM for the half of the compounds with a filed dose; 0% is about no effect
# * hit, by the source's call; ? = inconclusive; . = no result shown; [ ] = remark or other dose. Unless noted, calls come from the whole dose curve; as a rule, active = well fitted curve in the direction sought with a large enough effect; inconclusive = small, poorly fitted or top-dose-only effect, or another doubt; inactive = no such curve, though single readings can be large; an effect the other way counts as inactive or inconclusive.
SMILES,Pf growth 48h,Pf growth 96h,HCV inh,AMA1-RON2 inh,Shiga toxin inh,Cycloheximide cs
CCOc1ccc(-n2c([S-])c(C(=O)Nc3ccc(S(=O)(=O)N4CCOCC4)cc3)[n+]3cc(C(N)=O)ccc23)cc1,11.7µM*,?,9.0%,5.9%,-9.9,-3.4
O=C(CSCc1ccc(F)cc1)N1CCOCC1,.,91.1%,16.3%,9.7%,81.5*,58.3*
FC(F)(Cl)c1nnc2ccc(Cl)nn12,?,-38.9%[5.75 µM],10.7%,0.0%,-13.9,-2.6
CCCc1nnc(NC(=S)Nc2ccccc2)s1,62.3%,27.1%,-14.9%,37.1%,41.7*,27.4*
O=C(NCCc1ccc(Cl)cc1)c1ccc(Br)s1,40.2%,?,-7.5%,-9.9%,55.0*,45.1*
O=C(Nc1ccc2c(c1)OCO2)C1CC(c2ccc(Cl)cc2)=NO1 (stereo not given),24.1%,-19.7%,12.6%,10.4%,-5.6,-2.9
O=C(NCc1ccco1)c1cc(-c2ccccc2)on1,121.3%,.,-21.4%,0.0%,104.5*,48.1*
COc1ccc(C2/C=C\CN(Cc3ccc(N(C)C)cc3)CC(=O)N2Cc2ccc(F)cc2)cc1 (stereo not given),?,?,-3.9%[8.37 µM],15.8µM*,-2.7,-3.8
Cc1sc(NC(=O)c2ccccc2)c(C(c2ccccn2)N2CCN(CCO)CC2)c1C (stereo not given),?,-49.7%,?,10.2%[2.32 µM],-15.6,-3.4
COc1ccc(Cc2noc(=O)[nH]2)cc1,.,.,.,-8.8%,.,.
COc1ccc(-c2ccc(N(C)C)cc2)cc1C1C2C=CCC(C)C2C(=O)N1Cc1ccccc1 (stereo not given),.,.,.,.,1.6,6.5
C=CCNC(=S)NNC(=O)c1ccccc1,19.8%,108.1%,14.0%,80.4%,-2.3,0.5
CCOC(=O)c1cccc(C2=CC(=O)CC(C)(C)C2)c1,-15.1%,?,?,-5.4%,.,.
Cc1ccc(-c2ccc(=O)n(CC(=O)NCCN(CC(C)C)CC(C)C)n2)cc1,-18.7%,-15.2%,-4.2%,-2.7%,-0.7,0.7
CSc1ccccc1-c1nnc(-c2ccc(C)cc2)o1,154.8%,303.6%,?,16.6%,143.3*,39.2*
C=CCc1cc(/C=N\NC(=O)CSc2nnc(CCCc3ccc(OC)c(C)c3)o2)cc(OC)c1O,3.7µM*,2.94µM*,-21.2%,1.3%,-20.8,-1.0
Cc1ccc(NC(=O)CSc2nnc(CNC(=O)c3ccco3)n2C)cc1C,-7.5%,13.1µM*,-23.0%[8.37 µM],5.1%,.,.
COc1cc(C(=O)N/N=C/c2ccc3c(c2)c2ccccc2n3C)ccc1O,4.65µM*,9.28µM*,?,9.3%,9.2,11.4
NC(=O)COc1cccc2cccnc12,.,17.2%,8.5%,9.5%,-18.5,1.5
COCC1CCCCN1C(=O)c1ccc(OC)c(OC2CCN(C(C)C)CC2)c1 (stereo not given),10.1%,61.4%,?,8.2%,92.6*,57.3*
Clc1ccc(-c2cc3ccccc3[nH]2)cc1,166.5%,270.7%,-29.0%,-0.2%,110.2*,62.4*
COc1ccccc1OCC(=O)N/N=C1/C=C(C)CC1,-3.1%,?,3.0%,-1.7%,-3.0,4.6
COc1cccc(C(=O)NCC(C)(C)SCc2ccc(F)cc2)c1,0.0%,7.5%,?,13.1%,-7.5,-2.6
COC(=O)c1ccc(NC(=O)CSc2nc3ccc(N4C(=O)C5C6C=CC(C6)C5C4=O)cc3s2)cc1 (stereo not given),?,9.28µM*,11.2µM*,-3.6%,3.5,23.0*
CCOC(=O)N1CCN(C(=O)COc2cc(C)c(Cl)c(C)c2)CC1,-9.8%,0.0%,9.1%,-13.1%,-2.6,-0.9
SMILES,Pf growth 48h,Pf growth 96h,HCV inh,AMA1-RON2 inh,Shiga toxin inh,Cycloheximide cs
O=C(CSc1nnc(COc2ccccc2)o1)N1CCCCC1,-22.5%,20.3%,6.6%,-10.5%,-4.2,4.4
COc1ccc(C(=O)NCCS(=O)(=O)N2CCN(Cc3ccccc3)CC2)cc1,7.7%,6.4%,5.4%[8.37 µM],0.4%,.,.
CN(Cc1ccco1)C(=O)C1CCN(c2nnc(-n3cccc3)s2)CC1,-14.4%,0.4%,-19.9%,7.7%,21.1,-3.8
CC1CCN(C(=O)c2[nH]cnc2C(=O)Nc2cccc(Cl)c2)CC1,-7.3%,32.6%,-0.9%,51.6%,.,.
COc1ccc(Cc2c(-c3ccc(C)cc3)nc3ccc(Cl)cn23)c(C)c1,.,.,.,0.7%,.,.
CCc1ccc(NC(=O)CCn2cccc2)cc1,.,?,-0.8%,-16.4%,32.4,28.1
CCCCNC(=O)N(O)C1N(CCCC)C(=O)N(CC(=O)OC)C1(C)C (stereo not given),-8.9%,5.22µM*,0.3%,2.1%,9.5,-6.1
COC(=O)c1ccc(CSc2nc3ccccc3s2)o1,72.2%,0.0%,4.0%,26.9%,47.9*,55.6*
CC(=O)Nc1cccc(NC(=O)Nc2cccc(F)c2)c1,33.4%,15.9%,-6.9%,-3.9%,16.7,9.3
Cn1c(N)c(C(=O)CSc2nnc(-c3c[nH]c4ccccc34)n2C2CC2)c(=O)[nH]c1=O,?,6.57µM*,0.8%,-17.5%,.,.
CC(=O)c1ccccc1NS(=O)(=O)c1ccc2c(c1)CC(=O)N2,?,4.65µM*,6.2%,-1.5%,.,.
CN(/N=C/c1ccc2c(c1)OCO2)c1nc(N2CCOCC2)nc(N2CCOCC2)n1,7.3%,4.7%,?,-6.4%,-15.9,-7.0
CCCCCCN(C(=O)CCCN1C(=O)NC(c2ccc(-c3ccccc3)cc2)C(C(=O)OCc2ccccc2)=C1C)C(C)C(=O)NCCCC (stereo not given),.,.,?,9.3%,.,.
COc1ccc(C(C)=O)cc1COc1ccc(-n2cnnn2)cc1,-13.1%,.,10µM*,-7.2%,29.8,-2.6
CCOC(=O)N1CCN(C(=O)CSCc2ccc(C)cc2)CC1,6.1%,46.8%,-1.0%,0.0%,-2.4,-1.6
CSc1cccc(NC(=O)Cn2cccc2)c1,20.2%,0.4%,-3.0%,-10.6%,4.7,5.8
NC(=S)NN=C1CCC(C2CCCCC2)CC1 (stereo not given),.,.,?,17.4%,.,.
COc1ccc(CC(=O)O/N=C(\N)c2ccc(Br)cc2)cc1OC,?,0.0%,?,13.1%,10.2,-2.6
COc1ccc(C2(C)NC(=O)N(CC(=O)Nc3ccc(Br)cc3F)C2=O)cc1OC (stereo not given),?,3.7µM*,?,1.1%,-6.0,0.8
COc1cc(OC)c(C(=O)N/N=C/c2ccoc2)cc1OC,3.0%,-33.2%,5.3%,5.3%,21.9,0.4
OCC[C@@H]1NCc2cc(CO)cc(-c3ccccc3)c21,.,.,?,-2.0%,.,.
O=C(O)c1cc(F)c(S(=O)(=O)N2CCN(S(=O)(=O)c3ccc4c(c3)OCCO4)CC2)cc1F,.,.,.,.,-5.1,4.2

# Screening data deposited in PubChem by National Center for Advancing Translational Sciences (NCATS).
